The values that follow come from PubChem BioAssay (NCI).

Molecules are shown by their SMILES. About 83,000 compounds went through this panel and 20% of them were active in at least one assay; those are over-represented in the sample as a whole.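 Assay: single dose, 48 h. Readout: percent growth (0 = no net growth; negative = cell death). Active: <10.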 Activity calls are given as the source filed them.

The test system of one test is MOLT-4 leukemia. As to the kind of experiment: NCI-60 one-dose screen, 48 h (100 = growth as untreated, 0 = no growth, -100 = all killed). Particulars: 10 µM unless noted.
Take `CCOC(=O)c1cc(-c2cccnc2)nc2c(Cl)cc(Cl)cc12`: the growth is 98.9% (inactive).
The same measure, in the same setting: the result for `CCC(C)(C)C(=O)O[C@H]1C[C@@H](C)C=C2C=C[C@H](C)[C@H](CC[C@@H]3C[C@@H](O)CC(=O)O3)[C@H]21` reads 72.8% (inactive).
In the case of `O=C1C(=O)c2ccc(Br)cc2-c2cc(Br)ccc21`, the growth was -31.4% (active).
On to `CCOC(=O)c1c(C)c(C(=O)OCC)n(C)c1C`, for which the growth was 87.1% (inactive).
As for `COc1ncc(-c2ccc3nccc(C#CCN4CCN(S(C)(=O)=O)CC4)c3c2)cc1NS(=O)(=O)c1ccc(F)cc1F`, the growth is -21% (active).
The same measure, in the same setting: in the case of `COc1ccc2c3c(c(OCCCN(C)C)nc2c1)-c1ccc(Cl)cc1C3=O` it was -17.2% (active); in that of `CC1=CC(=O)C(C(C)=Nc2ccccc2Cl)C(=O)O1` (stereo not drawn), 101% (inactive).
On the same count and under the same terms, in the case of `C=C(C[C@](O)(C(=O)/C=C/c1ccc(Cl)cc1)C(=O)OC)c1ccccc1` it was 62.9% (inactive); in that of `Nc1ccc(C2=Nc3cccc4cccc(c34)S2)cc1`, 82.2% (inactive); in that of `COc1cc(C2CC(c3ccc(C)cc3)=NN2C(C)=O)ccc1Oc1ccnc2cc(Cl)ccc12` (stereo not drawn), 86.8% (inactive).
As for `CSc1ncc2ncn(C3OC(CO)C(O)C3O)c2n1` (stereo not drawn), the growth was 109% (inactive).
For the molecule `COc1ccc2nc3cc(Cl)ccc3c(Nc3cc(C(C)C)c(O)cc3C)c2c1`, the growth is 18% (inactive).
The same measure, in the same setting: the result for `O=C(Nc1ccc(Cl)cc1Cl)Nc1ccc(-c2cccnc2)cc1N1CCC(CO)CC1` reads -0.573% (active).
`COc1ccc2c(c1)C(=O)c1c-2c(OCCCN(C)C)nc2cc(Br)ccc12`: the growth is 21.1% (inactive).
Still for that read-out and setting: the result for `CC(O)c1nc2c(c(=O)n(C)c(=O)n2C)n1C` (stereo not drawn) reads 117% (inactive).
Same read-out and setting: in the case of `COc1cc(Oc2cc(-c3cccnc3)ccc2NC(=O)Nc2ccc(F)cc2F)cc(OC)c1OC` it was 84.9% (inactive).
The same measure, in the same setting: the result for `O=C(/C=C/c1ccccc1Cl)c1ccc(O)cc1` reads 55.1% (inactive).
Consider `CN1CCN(Cc2ccc(NC(=O)c3[nH]ncc3Nc3ccnc4ccnn34)cc2)CC1`, for which the growth was 45.5% (inactive).
For the molecule `Cc1cc(C(C)(C)c2cc(C)c(O)c(CN(C)C)c2)cc(CN(C)C)c1O`, the growth is 87.4% (inactive).
The same measure, in the same setting: the result for `N#Cc1c(N)[nH]c(S)c1C#N` reads 108% (inactive).

A further test deals with SR leukemia. The test is described as above. Particulars: 10 µM unless noted.
`CCCCCCCCCCSc1ncnc2nc[nH]c12`: the growth is 82.6% (inactive).
For the molecule `Clc1ccc2c(Nc3ccc4oc(NCCN5CCCC5)nc4c3)ccnc2c1`, the growth is 1.43% (active).
As for `CCN(CC)CCCNCCCNc1cc(OC)cc2cccnc12`, the growth was 79.5% (inactive).
`CCCCCCCCCCCCNc1ncnc2[nH]ncc12`: the growth was 9.74% (active).
For the molecule `CCCCCCCC/C=C/CCCCCCCC1=NC(C)(C)CN1CCO`, the growth was -43.1% (active).
Same read-out and setting: in the case of `CC(=O)NC1(C(=O)O)CCCC1` it was 108% (inactive); in that of `c1ccc(N2CCN(c3nncc4ccccc34)CC2)nc1`, 103% (inactive).
Same read-out and setting: the result for `O=c1[nH]c(Cl)nc2c1cnn2-c1ccccc1` reads 32.1% (inactive); that for `ClC1=C(Cl)C(Cl)=C(Cl)C1=C/C=C/c1ccccc1`, -43.2% (active).
The same measure, in the same setting: the result for `CN(CC(=O)N(Cc1ccc(C2CCCCC2)cc1)c1ccc(C(=O)O)cc1)S(=O)(=O)c1c(F)c(F)c(F)c(F)c1F` reads -22.1% (active); that for `CCCCCCCCCCCCCCCCCC1=NC(C)(C)CN1CCO`, -42.7% (active).
Take `COc1ccc(CCN2CCCN3C2=Nc2ccccc2S3(=O)=O)cc1`: the growth is 24.5% (inactive).
On the same count and under the same terms, the result for `CCOC(=O)c1cc(-c2cccnc2)nc2c(Cl)cc(Cl)cc12` reads 117% (inactive).
As to `O=C1C(=O)c2ccc(Br)cc2-c2cc(Br)ccc21`, the growth is 4.99% (active).
Same read-out and setting: in the case of `CCOC(=O)c1c(C)c(C(=O)OCC)n(C)c1C` it was 87.8% (inactive).
The same measure, in the same setting: the result for `COc1ncc(-c2ccc3nccc(C#CCN4CCN(S(C)(=O)=O)CC4)c3c2)cc1NS(=O)(=O)c1ccc(F)cc1F` reads 1.58% (active); that for `COc1ccc2c3c(c(OCCCN(C)C)nc2c1)-c1ccc(Cl)cc1C3=O`, -32.7% (active).
Regarding `CC1=CC(=O)C(C(C)=Nc2ccccc2Cl)C(=O)O1` (stereo not drawn), the growth is 118% (inactive).
On the same count and under the same terms, the result for `C=C(C[C@](O)(C(=O)/C=C/c1ccc(Cl)cc1)C(=O)OC)c1ccccc1` reads 23.3% (inactive); that for `Nc1ccc(C2=Nc3cccc4cccc(c34)S2)cc1`, 57.5% (inactive).
Still for that read-out and setting: the result for `COc1cc(C2CC(c3ccc(C)cc3)=NN2C(C)=O)ccc1Oc1ccnc2cc(Cl)ccc12` (stereo not drawn) reads 35.1% (inactive); that for `CSc1ncc2ncn(C3OC(CO)C(O)C3O)c2n1` (stereo not drawn), 111% (inactive).
Same read-out and setting: in the case of `COc1ccc2nc3cc(Cl)ccc3c(Nc3cc(C(C)C)c(O)cc3C)c2c1` it was 16.9% (inactive).
